Inhibition data for 92 molecules are collected here from PubChem BioAssay AID493034 (The Scripps Research Institute Molecular Screening Center, 2011).

In general, inhibition refers to the change of the read-out against control, counted positive when it falls.

About 2,200 (92%) of roughly 2,400 compounds were called active.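 How the source made its calls: active means mean inhibition over triplicate runs exceeds the cutoff derived for the earlier primary screen (cut at about 25% in these data); inactive means the rest.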 So high a share suggests a set chosen from earlier hits. The list shows a part of the results.

The assay deals with Platelet-activating factor acetylhydrolase IB subunit alpha2 (Homo sapiens) (UniProt P68402). Description: inhibition of human PAFAH1B2 catalytic subunit – biochemical, fluorescence polarization, FP-rhodamine probe, triplicate, confirmation (AID 493034).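 Further: 0% = enzyme with DMSO and 100% = wells lacking PAFAH1B2 protein; inhibitors lower polarization by leaving the probe unbound.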 The note with it: recombinant PAFAH1B2, FP-rhodamine probe fluorescence polarization; at 3.39 µM; stronger effect = higher value. For orientation: In fluorescence polarisation assays a small probe gives low polarisation when free and higher when bound to something large.
Platelet-activating factor acetylhydrolase IB subunit alpha2 (Homo sapiens), sequence (P68402 whole entry, looked up): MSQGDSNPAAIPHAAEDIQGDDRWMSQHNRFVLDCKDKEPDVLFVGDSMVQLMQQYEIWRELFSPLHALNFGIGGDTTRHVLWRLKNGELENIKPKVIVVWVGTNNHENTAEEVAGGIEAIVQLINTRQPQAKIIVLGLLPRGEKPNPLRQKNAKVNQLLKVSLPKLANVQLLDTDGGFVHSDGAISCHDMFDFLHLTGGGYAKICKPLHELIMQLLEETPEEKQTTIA
Consider `CC1CCN(S(=O)(=O)c2cccc(C(=O)N(C)C3CCS(=O)(=O)C3)c2)CC1` (configuration not stated), for which the inhibition was 23.7% (inactive).

In the case of `CC(C)(C)CC(C)(C)c1ccc(O)c(CN2CCN(CCC#N)CC2)c1`, the inhibition was 32.4% (active).

Turning to `Cc1ccc(C(c2nnnn2Cc2ccccc2)N2CCN(Cc3ccccc3)CC2)cc1` (configuration not stated), the inhibition is 16.6% (inactive).

As to `O=C(N/N=C/c1cc([N+](=O)[O-])ccc1O)Nc1ccccc1`, the inhibition is 16.1% (inactive).

In the case of `CCN(CC)CCN(C(=O)c1ccc(S(=O)(=O)N(CC)c2ccccc2)cc1)c1nc2c(OC)ccc(OC)c2s1`, the inhibition is 16.4% (inactive).

Consider `CC1CCN(S(=O)(=O)c2ccc(NC(=O)CSc3nnnn3C)cc2)CC1`, for which the inhibition is 33.1% (active).

As for `CCOC(=O)c1sc(N(Cc2ccccc2)C(=O)COC(=O)c2ccccc2O)nc1C`, the inhibition was 1.5% (inactive).

Take `C=CC[C@H](CC(=O)N(CCO)Cc1ccccc1)C(=O)N[C@H](COC(=O)[C@@H](CC=C)Cc1ccc(F)cc1)Cc1ccccc1`: the inhibition is 58% (active).

Regarding `O=C(Nc1nc2ccc(S(=O)(=O)N3CCCCC3)cc2s1)c1ccncc1`, the inhibition was 20.7% (inactive).

On to `O=C(O)CCc1ccc(S(=O)(=O)Nc2cc(C(F)(F)F)ccc2N2CCCC2)cc1`, for which the inhibition is 13.5% (inactive).

On to `O=C(COC(=O)C12CC3CC(CC(Br)(C3)C1)C2)NNC(=O)c1ccccc1`, for which the inhibition is 46.3% (active).

Turning to `Nc1nc(-c2ccc(F)cc2)cs1`, the inhibition was 55.6% (active).

For `COc1cccc(/C=N/N2CCN(c3ccc(Cl)cc3)CC2)c1OC`, the inhibition is 23.6% (inactive).

For `CC(Sc1ccc(Cl)cc1)C(=O)Nc1ccc(S(=O)(=O)N2CCOCC2)cc1` (configuration not stated), the inhibition is 20% (inactive).

Consider `O=S(=O)(Oc1ccccc1N1CCCCC1)c1ccccc1`, for which the inhibition was 14.5% (inactive).

Regarding `O=c1[nH]c2c(s1)C(c1ccco1)C1C3CCC(C3)C1S2` (configuration not stated), the inhibition was 51.9% (active).

On to `Cc1ccc(S(=O)(=O)Nc2cc(C)c(O)c(S(=O)(=O)c3ccc(C)cc3)c2)cc1`, for which the inhibition was 28.9% (active).

For `CCOc1ccc2nc(NC(=O)CSc3nc(-c4ccccc4)c(C#N)c(=O)[nH]3)sc2c1`, the inhibition is 81.7% (active).

On to `O=C(NCc1cccnc1)C(=O)Nc1nc(C23CC4CC(CC(C4)C2)C3)cs1`, for which the inhibition was 23.7% (inactive).

In the case of `CC(=O)NC(Cc1c[nH]c2ccccc12)C(=O)OCC(=O)N1CCN(S(=O)(=O)c2ccc(Cl)cc2)CC1` (configuration not stated), the inhibition is 84.9% (active).

`CC(Oc1ccc2c(-c3ccccc3)cc(=O)oc2c1)C(=O)NC(Cc1c[nH]c2ccc(O)cc12)C(=O)O` (configuration not stated): the inhibition is 55.9% (active).

Take `CCC(=O)Nn1cnc2c(c1=O)C1(CCCCC1)Cc1ccccc1-2`: the inhibition is 19.9% (inactive).

In the case of `O=S(=O)(Nc1ccc2cn[nH]c2c1)c1ccc(Cl)cc1`, the inhibition is 18.1% (inactive).

For `CN(C)C(=O)NC1CCCCCCCCCCC1`, the inhibition is 22.7% (inactive).

Consider `COc1cc(/C=N/NS(=O)(=O)c2ccc(C(C)(C)C)cc2)cc([N+](=O)[O-])c1O`, for which the inhibition is 14.5% (inactive).

Regarding `CCOC(=O)CSc1nnc(NC(=O)CN2CCN(C=O)CC2)s1`, the inhibition was 3.79% (inactive).

As to `O=c1[nH]c2c(s1)C(c1ccccc1)C1C3CCC(C3)C1S2` (configuration not stated), the inhibition is 36.8% (active).

On to `COc1cc(Cl)cc(C(c2c(C(=O)O)[nH]c3ccccc23)c2c(C(=O)O)[nH]c3ccccc23)c1O`, for which the inhibition was 71% (active).

With `CN(Cc1ccccc1)C(=O)CN1CCN(S(=O)(=O)c2ccc(Cl)c(Cl)c2)CC1`, the inhibition is 22.8% (inactive).

In the case of `O=C(NCc1ccccc1)C12CC3CC(CC(Br)(C3)C1)C2`, the inhibition was 27.1% (active).

Turning to `O=C(OCCc1ccccc1)c1cc(O)c(O)c(O)c1`, the inhibition was 34.3% (active).

Take `Cc1c(N=C2C=C(Br)C(=O)C(Br)=C2)c(=O)n(-c2ccccc2)n1C`: the inhibition is 20.8% (inactive).

Take `O=C(COc1ccc2c(-c3ccccc3)cc(=O)oc2c1)N[C@@H](Cc1c[nH]c2ccc(O)cc12)C(=O)O`: the inhibition is 55.4% (active).

As for `CS(=O)(=O)C1=NSC2=NC(=O)/C(=C\c3cccn3-c3ccc(Cl)cc3)C(=N)N21`, the inhibition is 55.9% (active).

On to `Clc1ccc(SCCn2ccnc2)cc1`, for which the inhibition was 37.8% (active).

Turning to `N#Cc1c(NC(=O)Cn2c(=O)oc3ccccc32)oc(-c2ccccc2)c1-c1ccccc1`, the inhibition was 45% (active).

Regarding `Cc1ccc(NC(=O)CN(C)C(=O)c2ccc3[nH]c4c(c3c2)CC(C)CC4)cc1` (configuration not stated), the inhibition was 47.5% (active).

As to `C[C@H](NC(=O)c1nc[nH]c1C(=O)NCC(=O)OCc1ccccc1)c1ccccc1`, the inhibition is 23.8% (inactive).

Regarding `O=C(NCc1n[nH]c(=S)n1-c1ccc(Br)cc1)c1ccc(S(=O)(=O)N2CCCCC2)cc1`, the inhibition is 23.9% (inactive).

As for `Cc1nc(SCCC(=O)O)c2cc(-c3ccccc3)sc2n1`, the inhibition is 33.6% (active).

For `C=CCn1c(-c2cccn(Cc3ccc(Cl)cc3)c2=O)n[nH]c1=S`, the inhibition was 22.8% (inactive).

For the molecule `CCCCOc1ccc(CNC(=O)NS(=O)(=O)c2ccc(OCC(C)C)cc2)cc1`, the inhibition was 57.7% (active).

Consider `CC1(c2ccc(Cl)cc2)NC(=S)N2C1NC(=S)N2c1ccccc1` (configuration not stated), for which the inhibition is 18.1% (inactive).

Turning to `O=[N+]([O-])c1ccc(S(=O)(=O)NNC(=S)NCCc2ccccc2)cc1`, the inhibition was 38.5% (active).

On to `O=C(CCCN1C(=O)/C(=C\c2ccccc2)SC1=S)Nc1ccc(O)cc1C(=O)O`, for which the inhibition is 61.7% (active).

Consider `COc1ccc(S(=O)(=O)N2CCN(C(=O)[C@@H]3CCC(=O)N3C3OC(=O)c4ccccc43)CC2)cc1` (some centres not stated), for which the inhibition was 22.4% (inactive).

On to `CC1CCN(S(=O)(=O)c2ccc(NC(=O)Cc3cccs3)cc2)CC1`, for which the inhibition is 19.6% (inactive).

As to `O=C(C[C@H]1C/C=C/CC[C@H](Cc2ccc(F)cc2)C(=O)O[C@H](c2ccccc2)CNC1=O)NCCO`, the inhibition is 23.6% (inactive).

Consider `Cc1ccc(S(=O)(=O)N2[C@@H](c3ccc(Cl)cc3)C(C(=O)O)=C[C@H]2C(C)(C)C)cc1`, for which the inhibition was 21% (inactive).

With `Cc1ccc(S(=O)(=O)Nc2ccccc2-c2ccccc2NS(=O)(=O)c2ccc(C)cc2)cc1`, the inhibition is 43.8% (active).

Consider `Nc1scc(-c2ccncc2)c1Cl`, for which the inhibition is 91.5% (active).

Consider `CCOC(=O)c1ccccc1NC(=O)CSc1nnc(C)c(=O)[nH]1`, for which the inhibition is 22.2% (inactive).

As for `NC(=S)N=Nc1c(O)n(CCCl)c2ccc(Br)cc12`, the inhibition was 30.4% (active).

For `N#CC(=C1C=CC(=NO)C(Cl)=C1)c1ccc(Cl)cc1`, the inhibition is 29.9% (active).

Consider `CC(=O)C[C@H](O)CC(=O)[C@H]1OC(=O)CCCCCCCCc2ccccc21`, for which the inhibition is 31.4% (active).

For `O=C(C[C@H]1C/C=C\C[C@@H](Cc2ccc(F)cc2)C(=O)OC[C@H]2CCCN2C1=O)N[C@@H](CO)Cc1ccccc1`, the inhibition is 35.2% (active).

For `CN(C)c1ccsc1C(=O)NNS(=O)(=O)c1ccc(Cl)cc1`, the inhibition is 17.9% (inactive).

As to `CCN(CC)S(=O)(=O)c1ccc(C(=O)NNC(=O)C2CCN(S(=O)(=O)c3ccc(Cl)cc3)CC2)cc1`, the inhibition was 37.9% (active).

In the case of `Clc1ccc(COc2cccc(CNCc3ccncc3)c2)cc1`, the inhibition was 19.2% (inactive).

Regarding `Nc1ccc(CSc2ccccc2)cc1`, the inhibition was 30.1% (active).

For the molecule `O=C(O)c1cccc(COc2ccc3c(c2)CCC3)c1`, the inhibition is 40% (active).

In the case of `Cc1ccc(CSc2nnc(NC(=O)C3COc4ccccc4O3)s2)cc1` (configuration not stated), the inhibition is 21.4% (inactive).

For `CCCCNC(=O)Oc1ccc(C(=O)N2c3ccccc3NC(=O)C2C)cc1` (configuration not stated), the inhibition was 41.2% (active).

As for `O=C1N[C@@H](Cc2ccccc2)COC(=O)[C@@H](Cc2ccc(F)cc2)C/C=C\C[C@@H]1CC(=O)N(CCO)Cc1ccccc1`, the inhibition was 37.2% (active).

Take `Cc1cc(C)cc(NC(=O)Nc2ccc(-n3ccc(C(F)(F)F)n3)cc2)c1`: the inhibition was 0.5% (inactive).

Turning to `N=c1c(S(=O)(=O)c2ccc(Br)cc2)cc2c(=O)n3ccccc3nc2n1CCN1CCOCC1`, the inhibition is 22.9% (inactive).

For the molecule `Cc1nn(-c2ccccc2)c(Cl)c1CN(C(=O)CCl)c1ccc(Cl)cc1`, the inhibition was 21.7% (inactive).

Turning to `CC(NC(=O)CN(C)S(=O)(=O)c1cccc2nsnc12)c1ccccc1` (configuration not stated), the inhibition was 22.2% (inactive).

Take `N#Cc1c(-c2ccccc2)nc(SCC(=O)N(c2ccccc2)c2ccccc2)[nH]c1=O`: the inhibition was 38.8% (active).

As for `CC(C)CCNC(=O)Cc1c(C(=O)O)[nH]c2ccc(Cl)cc12`, the inhibition was 43.9% (active).

`CC1CCN(S(=O)(=O)c2ccc(NC(=O)CN3CCCCCC3)cc2)CC1`: the inhibition was 20.4% (inactive).

`S=C(NCCc1ccc(Cl)cc1)NC1CC1`: the inhibition is 40.9% (active).

For the molecule `O=C(O)CN1C(=O)C2C3CC(C2C1=O)C1C(c2ccc(F)cc2)c2sc(=O)[nH]c2SC31` (configuration not stated), the inhibition was 54.6% (active).

Consider `CC1=C(C(=O)OCC(Br)(Br)Br)C(c2cccc([N+](=O)[O-])c2)NC(=O)N1CCCC(=O)O` (configuration not stated), for which the inhibition was 90.6% (active).

Consider `CCC(C)CCCCCCCCCCC(=O)O` (configuration not stated), for which the inhibition is 16.6% (inactive).

Turning to `O=C(O)CCCN1C(=O)C2C3CC(C2C1=O)C1C(c2ccccc2)c2sc(=O)[nH]c2SC31` (configuration not stated), the inhibition was 74% (active).

As for `COc1cc(C(c2c(C(=O)O)[nH]c3ccccc23)c2c(C(=O)O)[nH]c3ccccc23)ccc1OCc1ccccc1`, the inhibition is 37.9% (active).

Consider `CCn1c(SCC(N)=O)nc2c(c1=O)C1(CCCC1)Cc1ccccc1-2`, for which the inhibition was 20.1% (inactive).

Turning to `CCN(C(=O)CSc1nnc(-c2ccc3c(c2)OCO3)o1)C1CCS(=O)(=O)C1` (configuration not stated), the inhibition is 1.27% (inactive).

With `Cc1cc(N2CCCC2=O)cc(C)c1S(=O)(=O)NCCOc1ccc(C(C)(C)C)cc1`, the inhibition was 33.7% (active).

On to `O=C(O)CCN1C(=O)C2C3CC(C2C1=O)C1C(c2ccccc2)c2sc(=O)[nH]c2SC31` (configuration not stated), for which the inhibition was 79.6% (active).

For `Cc1occc1C(=O)O/N=C(\N)c1ccc(Cl)cc1`, the inhibition was 27.4% (active).

On to `CC1(C)C(=O)N(c2ccccc2)C1c1ccccc1O` (configuration not stated), for which the inhibition is 36.5% (active).

For the molecule `CCc1ccc2nc3sc(C(=O)Nc4nnc(CC)s4)c(N)c3cc2c1`, the inhibition was 19.1% (inactive).

For `O=C(O)c1ccccc1C(=O)NCCc1c(C(=O)O)[nH]c2ccc(Cl)cc12`, the inhibition was 26% (active).

Turning to `O=C(CSc1n[nH]c(-c2ccc(S(=O)(=O)N3CCCCC3)cc2)n1)Nc1nccs1`, the inhibition is 44.6% (active).

On to `CCCCc1cc(=O)oc2cc(C)cc(OCC(=O)NC(Cc3ccc(Cl)cc3)C(=O)O)c12` (configuration not stated), for which the inhibition was 22.2% (inactive).

`Cc1ccc(S(=O)(=O)N2[C@@H](c3ccccc3)C(C(=O)O)=CC[C@H]2c2cccc(C)c2)cc1`: the inhibition was 21.1% (inactive).

Regarding `O=C(CC1CC2CCC1C2)Nc1nc(-c2ccccn2)cs1` (configuration not stated), the inhibition is 45.4% (active).

Regarding `CCn1cnc2cc(NCc3ccc(Cl)cc3)ccc21`, the inhibition was 20.5% (inactive).

With `CCn1c(SCC(=O)N(C)C)nc2cc(S(=O)(=O)N3CCOCC3)ccc21`, the inhibition was 4.4% (inactive).

With `O/N=C/c1ccc2ccccc2c1`, the inhibition was 43.9% (active).
